Data published in PubChem BioAssay.
The source made the active and inactive calls. Unless noted, the rule behind the calls is not given here.

Columns and labels:
[1] = resazurin metabolic signal in HepG2 cells – cell-based, resazurin fluorescence, 24 h, PK04 Diversity Set, profiling panel (AID 1172); details: HepG2 viability, higher = more signal; note: test concentration not given here
[2] = budding yeast growth changes without added modifier – OD600, strain BY4716, 24 h, basal condition, primary screen (AID 1173); details: S. cerevisiae BY4716 growth, OD600, 24 h; higher = more signal, called active from +8 up or from −8 down
[3] = viability profiling in MM1S myeloma cells – cell-based, resazurin fluorescence, basal, 24 h, PK04 Diversity Set, profiling panel (AID 1174); details: higher = more signal, called active from +8 up or from −8 down;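 note: MM1S multiple myeloma cell line; test concentration not given here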
[4] = target: Dihydroorotate dehydrogenase (quinone), mitochondrial (Plasmodium falciparum (isolate 3D7)) (UniProt Q08210); assay: inhibition of P. falciparum DHODH – biochemical, C-terminal His tag, absorbance 600 nm, primary screen (AID 1175); details: PfDHODH enzyme, DCIP absorbance 600 nm; higher = more signal, called active from +8 up or from −8 down;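 note: recombinant parasite enzyme with a five histidine tag at its C terminus; test concentration not given here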
[5] = inhibition of PAO1 biofilm formation – strain PAO1, LB-PBS medium, absorbance 600 nm, primary screen (AID 1176); note: test concentration not given here; details: P. aeruginosa PAO1 growth/biofilm, A600, 12 h; higher = more signal
[6] = growth modulation of vineyard yeast isolate – strain RM11-1a, OD600, basal, 24 h, primary screen (AID 1177);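 note: cultures grown under basal conditions with no added stressor; test concentration not given here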; details: S. cerevisiae RM11-1a growth, OD600, 24 h; higher = more signal, called active from +8 up or from −8 down
[7] = growth of efflux-deficient E. coli DRC39 – strain DRC39, OD650, 24 h, E. coli filamentation inducers, primary screen (AID 1178);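 note: growth measured as culture turbidity by optical density at 650 nm; test concentration not given here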; details: E. coli DRC39 acrAB, higher = more signal, called active from +8 up or from −8 down
[8] = growth of efflux-deficient E. coli DRC39 – strain DRC39, OD650, 48 h, E. coli filamentation inducers, primary screen (AID 1179);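 note: screen aims at cell division blockers that make cells filament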; details: E. coli DRC39 delta-acrAB growth, higher = more signal, called active from +8 up or from −8 down
[9] = viability profiling in RPMI8226 myeloma cells – cell-based, resazurin fluorescence, basal, 24 h, PK04 Diversity Set, profiling panel (AID 1180); details: higher = more signal;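 note: RPMI8826 multiple myeloma cell line at 5000 cells per well; test concentration not given here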
[10] = target: E3 ubiquitin-protein ligase XIAP (Homo sapiens) (UniProt P98170); assay: small molecules binding XIAP protein – biophysical, small-molecule microarray, fluorescence 635 nm, primary screen (AID 1181); details: higher = more signal;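 note: score merges 667 nm emission and signal to noise over triplicate slides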
Sequence of E3 ubiquitin-protein ligase XIAP (Homo sapiens) (P98170 whole entry, looked up): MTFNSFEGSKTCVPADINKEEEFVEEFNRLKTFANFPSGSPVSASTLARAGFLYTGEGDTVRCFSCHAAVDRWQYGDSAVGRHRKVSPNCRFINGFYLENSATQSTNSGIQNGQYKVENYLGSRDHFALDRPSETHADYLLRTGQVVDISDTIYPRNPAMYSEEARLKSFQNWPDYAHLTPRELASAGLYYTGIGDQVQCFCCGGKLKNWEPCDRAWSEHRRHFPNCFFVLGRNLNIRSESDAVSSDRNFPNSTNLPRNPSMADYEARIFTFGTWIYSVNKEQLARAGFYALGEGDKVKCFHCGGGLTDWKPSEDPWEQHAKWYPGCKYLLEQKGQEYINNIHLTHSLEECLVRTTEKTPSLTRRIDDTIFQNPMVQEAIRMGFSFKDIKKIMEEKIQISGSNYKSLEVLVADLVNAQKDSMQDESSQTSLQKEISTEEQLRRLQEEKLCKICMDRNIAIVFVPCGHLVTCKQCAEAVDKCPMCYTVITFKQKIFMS

Sequence of Dihydroorotate dehydrogenase (quinone), mitochondrial (Plasmodium falciparum (isolate 3D7)) (Q08210 whole entry, looked up): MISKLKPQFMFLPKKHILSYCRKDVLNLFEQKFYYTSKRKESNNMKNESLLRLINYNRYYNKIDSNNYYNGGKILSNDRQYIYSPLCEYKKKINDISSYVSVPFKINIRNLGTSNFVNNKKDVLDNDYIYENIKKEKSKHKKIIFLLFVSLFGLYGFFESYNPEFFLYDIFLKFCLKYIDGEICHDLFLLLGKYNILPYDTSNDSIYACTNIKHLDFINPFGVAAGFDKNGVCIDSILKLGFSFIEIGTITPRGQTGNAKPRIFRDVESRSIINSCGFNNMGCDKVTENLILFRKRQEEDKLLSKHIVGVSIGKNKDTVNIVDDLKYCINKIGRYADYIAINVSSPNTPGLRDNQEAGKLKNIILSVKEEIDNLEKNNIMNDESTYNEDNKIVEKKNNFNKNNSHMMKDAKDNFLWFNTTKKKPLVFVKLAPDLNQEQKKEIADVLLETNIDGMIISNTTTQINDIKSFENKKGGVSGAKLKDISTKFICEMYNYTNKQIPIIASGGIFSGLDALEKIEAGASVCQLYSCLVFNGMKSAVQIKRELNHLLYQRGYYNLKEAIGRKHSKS

Structure (SMILES) | z-score [1] | z-score [2] | z-score [3] | composite z-score [4] | z-score [5] | z-score [6] | z-score [7] | z-score [8] | z-score [9] | composite z-score [10]
CCCCCN1CC=CC23O[C@@H]4C=CCCOC(=O)C4[C@H]2C(=O)N(CCCCCCO)[C@@H]3C1=O (stereo not given in full) | 0.678 | 0.605 (inactive) | 0.0267 (inactive) | 0.401 (inactive) | 0.55 (inactive) | 0.543 (inactive) | 0.649 (inactive) | 0.567 (inactive) | 0.424 | 0.0702
CCCCC=C[C@@H](NC(=O)OCc1ccccc1Cl)c1ccccc1 | -0.656 | 1.33 (inactive) | -1.19 (inactive) | 0.0518 (inactive) | 0.84 (inactive) | 1.48 (inactive) | -1.32 (inactive) | -0.892 (inactive) | -1.2 | 0.0137
C#Cc1cc2ccccc2oc1=O | 0.236 | -5.07 (inactive) | -1.05 (inactive) | -0.748 (inactive) | -0.0322 (inactive) | -0.874 (inactive) | -1.46 (inactive) | -1.25 (inactive) | -1.14 | -0.172
C=CCNC(=O)[C@@H]1[C@H]2C(=O)O[C@H](c3ccccc3)[C@H](c3ccccc3)N2[C@H](c2ccccc2OCCO)[C@@]12C(=O)Nc1ccc(C#CCC(C(=O)OC)C(=O)OC)cc12 | -0.679 | 1.59 (inactive) | -8.99 (active) | -25.5 (active) | 2.19 (inactive) | 1.86 (inactive) | 0.108 (inactive) | -0.263 (inactive) | -7.28 | -0.0062
CCOC(=O)C[C@H]1[C@H](OC(=O)Cc2ccc3c(c2)OCO3)[C@@H](NC(=O)c2ccc3ccccc3n2)c2cc(OCCCO)ccc2N1C(=O)c1ccc2ccccc2n1 | 0.482 | -1.22 (inactive) | -0.145 (inactive) | -0.574 (inactive) | 0.325 (inactive) | -2.19 (inactive) | 2.08 (inactive) | 1.57 (inactive) | -0.172 | -0.0773
O=C1O[C@@H](c2ccccc2)[C@@H](c2ccccc2)N2[C@@H](c3ccc(OCCO)cc3)[C@]3(C(=O)Nc4ccc(C#CC5=CCCCC5)cc43)[C@@H](C(=O)NC[C@H](O)c3ccccc3)[C@H]12 | -0.661 | 1.49 (inactive) | -1.94 (inactive) | -0.729 (inactive) | 3.14 (inactive) | 2.72 (inactive) | -0.107 (inactive) | -0.245 (inactive) | -3.11 | -0.118
O=C1OCCC=C[C@H]2OC34C=CCN(Cn5nnc6ccccc65)C(=O)[C@H]3N(CCCO)C(=O)[C@@H]4C12 (stereo not given in full) | -0.614 | -0.63 (inactive) | 0.157 (inactive) | -0.535 (inactive) | -0.441 (inactive) | 0.227 (inactive) | -1.13 (inactive) | -0.951 (inactive) | -0.997 | -0.0351
COCCOC(=O)N1C(=O)[C@@]2(c3cc(C#CCC(C(=O)OC)C(=O)OC)ccc31)[C@H](c1ccc(OCCO)cc1)N1[C@H](c3ccccc3)[C@H](c3ccccc3)OC(=O)[C@H]1[C@@H]2C(=O)N1CCc2cc(OC)c(OC)cc2C1 | 0.125 | 2.56 (inactive) | 0.26 (inactive) | -0.523 (inactive) | 2.25 (inactive) | 3.32 (inactive) | 0.301 (inactive) | 0.294 (inactive) | 0.504 | 0.112
COC(=O)[C@@H]1N=C(c2ccc(OCCCO)cc2)O[C@@H]1C | 0.38 | 0.0443 (inactive) | -0.341 (inactive) | -0.403 (inactive) | -0.689 (inactive) | 0.895 (inactive) | 0.52 (inactive) | 1.13 (inactive) | 0.945 | 0.105
C=CCNC(=O)[C@@H]1[C@H]2C(=O)O[C@H](c3ccccc3)[C@H](c3ccccc3)N2[C@H](c2ccc(OCCO)cc2)[C@@]12C(=O)N(C(=O)OCCOC)c1ccc(C#Cc3ccc(OC)cc3)cc12 | -0.0068 | 1.21 (inactive) | 0.279 (inactive) | -0.0464 (inactive) | 2.08 (inactive) | 2.57 (inactive) | -0.709 (inactive) | -0.73 (inactive) | 0.725 | 0.102
N[C@@H](Cc1ccccc1)C(=O)NCc1cn(Cc2ccccc2)nn1 | 0.68 | -1.38 (inactive) | 0.323 (inactive) | -0.777 (inactive) | -0.452 (inactive) | -0.0114 (inactive) | 1.35 (inactive) | 0.614 (inactive) | 0.449 | -0.227
CC(C)c1ccc(NN2C(C(O)c3ccc(F)cc3)C=CC3C(=O)N(c4ccccc4)C(=O)C32)cc1 (stereo not given) | -0.0361 | -2.21 (inactive) | -1.25 (inactive) | 0.319 (inactive) | 1.36 (inactive) | 0.737 (inactive) | -0.159 (inactive) | 0.127 (inactive) | -0.895 | -0.226
CCOC(=O)C=Cc1cccc(C)c1O | -0.156 | -10.7 (active) | -0.753 (inactive) | -0.892 (inactive) | 0.0236 (inactive) | -4.67 (inactive) | 0.0457 (inactive) | -0.944 (inactive) | -0.529 | 0.0533
COC(=O)[C@@H]1N=C(c2ccc(OCCCO)cc2)O[C@@H]1c1ccccc1 | 1.64 | -2.99 (inactive) | 1.09 (inactive) | -0.103 (inactive) | -0.484 (inactive) | -0.763 (inactive) | 0.714 (inactive) | 0.129 (inactive) | 1.5 | 0.761
C=C[C@H]1C(C(=O)OCC)=CC[C@@H](c2ccccc2)N1S(=O)(=O)c1ccc(C)cc1 | 0.149 | 1.32 (inactive) | -0.172 (inactive) | 0.319 (inactive) | 0.257 (inactive) | 1.39 (inactive) | -0.621 (inactive) | -0.183 (inactive) | -0.667 | 0.199
CCOC(=O)C1=C[C@@H](c2ccccc2)N(S(=O)(=O)c2ccc(C)cc2)[C@H]1c1ccc(OC)cc1 | -0.664 | 1.11 (inactive) | -1.01 (inactive) | -0.668 (inactive) | 0.0236 (inactive) | 0.409 (inactive) | -1.06 (inactive) | -0.834 (inactive) | -1.24 | -0.0428
CCC1=C2CN(Cc3ccccc3)[C@@H](C(=O)Cc3ccccc3)C2C=CCC1 (stereo not given in full) | 0.999 | -3.13 (inactive) | -0.192 (inactive) | -3.14 (inactive) | -1.61 (inactive) | 0.129 (inactive) | 0.941 (inactive) | -0.0333 (inactive) | -0.0509 | 0.0554
COC(=O)[C@@]1(Cc2ccc(F)cc2)[C@H]2c3cc(C(=O)N4CCCC4)n(CCc4c[nH]c5ccccc45)c3C[C@H]2CN1C(=O)c1ccccc1 | -1.03 | 1.74 (inactive) | -2.23 (inactive) | -0.106 (inactive) | 0.343 (inactive) | 0.0323 (inactive) | -1.4 (inactive) | -0.319 (inactive) | -2.94 | -0.018
COC(=O)[C@@]1(Cc2ccc(OC)cc2)[C@H]2c3cc(C(=O)N4CCCC4)n(CCc4c[nH]c5ccc(OC)cc45)c3C[C@H]2CN1C(=O)c1ccccc1 | -1.23 | 1.26 (inactive) | -3.31 (inactive) | -0.112 (inactive) | 1.54 (inactive) | 0.708 (inactive) | -0.456 (inactive) | -0.0765 (inactive) | -3.35 | 0.123
CC(C)c1ccc(NN2C(C(O)c3ccc(C#N)cc3)C=CC3C(=O)N(c4ccccc4)C(=O)C32)cc1 (stereo not given) | -2 | -1.67 (inactive) | -1.26 (inactive) | -0.0438 (inactive) | 1.94 (inactive) | 1.15 (inactive) | -0.526 (inactive) | -0.926 (inactive) | -1.48 | -0.152
OCCCC1=CC(c2ccc(CN3CCCC3)cc2)N(Cc2cc3c(cc2Br)OCO3)CC1 (stereo not given) | 0.195 | -0.538 (inactive) | 0.163 (inactive) | 0.198 (inactive) | 0.485 (inactive) | 0.622 (inactive) | 0.243 (inactive) | 0.149 (inactive) | -0.343 | -0.0513
